Here are results for 64 compounds from PubChem BioAssay AID1347075 (National Center for Advancing Translational Sciences (NCATS), 2019).

Structures are written as SMILES. The whole screen tested about 400,000 compounds, of which about 5,500 (1.4%) were called active. Inconclusive results (about 9%) are left out. The entries come from a sample that favours actives as a whole. A number with no mark means an inactive call. The call rests on the fitted dose curve; in most records, active means well fitted cell-killing curve with a large enough effect; inconclusive means small, poorly fitted or top-dose-only effect, or effect the other way; inactive means flat fitted curve, though single readings scatter.
On the % scale 0 is the no-effect control and ±100 the full control effect; potency means the concentration at half of the fitted maximal effect.

A short description of the assay: qHTS assay for MDR1-selective chemotherapeutics: Primary screen using the parental adenocarcinoma cell KB-3-1. Further: nearly all actives have a fitted effect of over 60% in size. Particulars: KB-3-1 viability, CellTiter-Glo ATP luminescence, 72 h; series mostly up to 46.1 µM; activity change, negative = cytotoxic: at the top concentration. The essentials: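 Luminescent ATP read-out (CellTiter-Glo) measures survival of drug-naive KB-3-1 cells after 72 h compound exposure at 37 °C. Titration series was screened from lowest to highest concentration, with DMSO vehicle plates as background controls.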
On the technique in general: Quantitative high-throughput screening tests each substance at several concentrations.
On to `Cc1cccc(N2CCN(c3ccc(C(=O)O)cc3NC(=O)c3ccccc3F)CC2C)c1` (centres undefined), for which the “activity change, negative = cytotoxic” value was 7.44%.
As for `CC1=NNC(=O)C1CCC(=O)N/N=C\c1ccc(Cl)c(Cl)c1` (centres undefined), the “activity change, negative = cytotoxic” value was 23.2%.
The same measure, in the same setting: as for `COCCn1cnc2c1c(=O)n(Cc1ccc(Br)cc1)c(=O)n2Cc1ccccc1`, the figure is 6.16%; as for `CCOc1cc(-c2nnc(SCC(=O)NC3CCCC3)nc2-c2ccc(OC)c(OCC)c2)ccc1OC`, -2.41%.
For the compound `O=C(Cn1ncc(N2CCCC2)c(Br)c1=O)c1ccc(Cl)cc1`, the “activity change, negative = cytotoxic” value was -13.7%.
Still for that read-out and setting: as for `Cn1c(NCc2cccnc2)nc2cc(-c3ccc(F)cc3)sc2c1=O`, the figure is -0.0429%.
Consider `COC(=O)C1(C)NC(c2ccc(C)cc2)C2C(=O)N(c3ccc(F)cc3)C(=O)C21` (centres undefined), for which the “activity change, negative = cytotoxic” value was -1.4%.
On the same count and under the same terms, next, `O=C(NCc1ccccc1Cl)C1=Cc2cc(Br)ccc2OC1`: -0.821%; `Cc1cc(N2CCN(c3cccc(C(F)(F)F)c3)CC2)n2nc(-c3ccccc3)nc2n1`: 10.4%.
Turning to `COc1ccc(Cn2c(-c3ccc(Cl)cc3)c[n+]3ccccc23)cc1`, the Potency is 3.66 µM (active).
`COc1ccc(Cl)cc1NC(=O)CN(C)C(=O)c1ccc2n[nH]nc2c1`: the “activity change, negative = cytotoxic” value was 0.871%.
Still for that read-out and setting: next, `O=C(c1cnn2c1NC(=C1CC1)C=C2C(F)F)N1CCc2ccccc2C1`: 0%; `CCN1CCC(N(Cc2ccc(F)cc2)C(=O)Nc2cc(C)ccc2C)CC1`: -5.29%.
On the same count and under the same terms, next, `COc1ccc(C(O)c2nc(-c3ccc4c(c3)OCO4)cs2)cc1` (centres undefined): 0%; `COCCNC(=O)CSc1nc(-c2ccccc2)[nH]c1-c1ccc(C)cc1`: 0%.
Turning to `COc1ccc(OC)c(C(c2nnnn2C(C)(C)C)N2CCc3ccccc3C2)c1` (centres undefined), the Potency was 23.1 µM (active).
Consider `COC(=O)c1sc2ncccc2c1-n1c(C)ccc1C`, for which the “activity change, negative = cytotoxic” value was 20.6%.
`COc1cccc(NC(=O)Nc2ccc3c(c2)N(C)C(=O)c2ccccc2S3)c1`: the “activity change, negative = cytotoxic” value is -10.8%.
Same read-out and setting: as for `CCOC(=O)C1CCN(c2csc3ccc(C)cc3c2=O)CC1`, the figure is 1.53%.
Regarding `COc1ccc(NC(C)=O)cc1NC(=O)CN1CCN(c2ccc(F)cc2)CC1`, the “activity change, negative = cytotoxic” value was 1.07%.
Same read-out and setting: as for `Cc1ccc(S(=O)(=O)CCC(=O)OCC(=O)N(C)Cc2ccccc2)cc1`, the figure is 11%.
In the case of `O=C(CCn1c(=O)c2ccccc2n(Cc2ccc(Cl)cc2)c1=O)NCc1ccc2c(c1)OCO2`, the “activity change, negative = cytotoxic” value was 0.984%.
Regarding `Cc1cc(NC(=O)c2cccc(Cl)c2)ccc1-c1cc2ccccc2oc1=O`, the “activity change, negative = cytotoxic” value is -2.7%.
The same measure, in the same setting: as for `CCOc1ccc(N=C2NC(=O)S/C2=C\c2ccc(O)cc2)cc1`, the figure is -1.86%; as for `COc1ccccc1CN1CCC(CNC(=O)c2cnn(-c3ccccc3Cl)c2C2CCN(C(=O)OC(C)(C)C)CC2)CC1`, -12.9%; as for `CC(=O)c1ccc(N2CCN(c3nc4c(S(=O)(=O)c5ccccc5)nnn4c4ccc(Cl)cc34)CC2)cc1`, 1.16%.
On to `O=C(CSc1ccsc1[N+](=O)[O-])N1CCCCC1`, for which the Potency is 18.4 µM (active).
`COc1cc(OC)c(OC)cc1/C=C/c1nc2ccccc2c(=O)n1-c1ccc(Br)c(C)c1`: the “activity change, negative = cytotoxic” value is -8.72%.
Consider `Cc1cc(C(=O)OCC(=O)NCc2ccco2)c(C)n1-c1ccccc1`, for which the Potency is 4.61 µM (active).
As to `CCOC(=O)c1c(C)[nH]c(C(=O)COc2ccc3c(c2)OCO3)c1C`, the “activity change, negative = cytotoxic” value was 6.21%.
The same measure, in the same setting: as for `O=C(CN1C(=O)S/C(=C\c2ccccc2Cl)C1=O)NC1C=CS(=O)(=O)C1` (centres undefined), the figure is 0%; as for `CNc1ccc(-c2nc(-c3ccccc3C)no2)cc1[N+](=O)[O-]`, -1.62%.
`CCOc1ccccc1NC(=S)N1CCN(c2cccc(C)c2C)CC1`: the “activity change, negative = cytotoxic” value is -9.07%.
Same read-out and setting: next, `Cc1ccc(Nc2ccc3cc(S(=O)(=O)N4CCCCC4)ccc3n2)cc1F`: 1.58%.
Take `COc1ccc(-c2cc(NC(C)=O)c3ncc(-c4cc(OC)c(OC)c(OC)c4)n3c2)cn1`: the Potency is 5.8 µM (active).
Take `Cc1ccsc1C1C(C#N)=C(N)OC2=C1C(=O)CC(C)C2` (centres undefined): the “activity change, negative = cytotoxic” value was 11.3%.
Regarding `COc1ccccc1/C=N\Nc1cc(C)nc(-n2nc(C)cc2C)n1`, the Potency is 7.31 µM (active).
`COc1ccccc1Cn1c(CO)nc2ccccc21`: the “activity change, negative = cytotoxic” value is -2.97%.
On the same count and under the same terms, as for `COc1ccccc1C1=CC(=O)CCC1`, the figure is 28.5%; as for `CCOc1ccc(CNC(=O)c2ccc3nc(CC)c(CC)nc3c2)cc1OC`, -9.86%; as for `CC1=Nc2cc(C(=O)N3CCC(C)CC3)ccc2Sc2ccc(Cl)cc21`, -7.06%.
Turning to `COc1ccccc1-n1c(-c2ccc(C)cc2)cn2c3c(=O)n(C)c(=O)n(C)c3nc12`, the “activity change, negative = cytotoxic” value was 16.8%.
On the same count and under the same terms, as for `O=C(NCc1ccc(F)cc1)c1ccc(Cn2c(SCc3ccc(F)cc3)nc3cccnc32)cc1`, the figure is -6.9%; as for `CCn1cc(C(=O)NCc2ccccc2)c(=O)c2cc(S(=O)(=O)N3CCCCC3)ccc21`, 16.8%; as for `COc1ccc(C)cc1-n1c(-c2ccc(C)cc2)cc2c1CC(C)(C)CC2=O`, -7.59%.
Take `O=c1c2cc(Br)ccc2nc(-c2cccc(Cl)c2)n1O`: the Potency was 9.2 µM (active).
`Nc1ncnc2nnsc12`: the “activity change, negative = cytotoxic” value is 44%.
As for `Cc1nc(N=C(N)N)nc2c(C)cccc12`, the Potency was 10.3 µM (active).
Consider `CCc1ccc(-c2nn3c(C)nnc3s2)cc1NC(=O)c1ccc(-c2cccc(Cl)c2)o1`, for which the “activity change, negative = cytotoxic” value was -4.36%.
Consider `CC(=O)Nc1cccc(-c2cc(NC(C)=O)c3ncc(-c4ccccc4)n3c2)c1`, for which the “activity change, negative = cytotoxic” value was -3.06%.
On to `COc1ccc(Cc2nc3ccc(C(=O)NCc4ccccc4Cl)cc3o2)cc1`, for which the “activity change, negative = cytotoxic” value is -13.2%.
The same measure, in the same setting: next, `CC1CC(C)CN(C/C=C/c2ccccc2[N+](=O)[O-])C1` (centres undefined): 2.5%.
Take `NS(=O)(=O)c1ccc(NC(=O)COc2ccc(S(=O)(=O)NC3CCCCC3)cc2)cc1`: the “activity change, negative = cytotoxic” value was 0.732%.
As to `Cc1cccc(-n2ccnc2SCC(=O)Nc2cc(C(F)(F)F)ccc2Cl)c1`, the “activity change, negative = cytotoxic” value is -13%.
Take `CC(=O)c1cccc(Nc2ccc3cc(S(=O)(=O)N4CCC(C)CC4)ccc3n2)c1`: the “activity change, negative = cytotoxic” value was -15.4%.
Same read-out and setting: as for `CCN(CCCNC(=O)Cn1ncc2c([nH]c3ccccc32)c1=O)c1cccc(C)c1`, the figure is 8.56%; as for `COc1ccc(NC(=O)N2CCCn3nc(C)cc32)cc1OC`, -2.38%.
With `COc1cc(C2CC(=O)Oc3cc(OC)c(OC)c(OC)c32)cc(OC)c1OC` (centres undefined), the “activity change, negative = cytotoxic” value was 0%.
Turning to `COc1cccc2sc(N(CCCN(C)C)C(=O)CCS(=O)(=O)c3ccccc3)nc12`, the Potency is 18.4 µM (active).
Take `COc1cccc(NC(=O)C2CCN(c3cc(C)nc4c(-c5ccc(Cl)cc5)c(C)nn34)CC2)c1`: the “activity change, negative = cytotoxic” value is -0.208%.
Regarding `CC(NC(=O)CSc1nc2c(cc1C#N)CN(C)CC2)c1ccccc1` (centres undefined), the “activity change, negative = cytotoxic” value was -1.09%.
Consider `CCOC(=O)c1c(-c2cccc(C)c2)csc1NC(=O)c1c(-c2ccccc2)noc1C`, for which the Potency is 5.17 µM (active).
Turning to `COc1ccc(C2C(C#N)=C(N)Oc3cc(N)ccc32)cc1OC` (centres undefined), the Potency is 16.4 µM (active).
For the compound `CCOc1ccccc1NC(=O)Cn1nnc(C(=O)NCc2cccs2)c1N`, the Potency is 0.259 µM (active).
